Screens from PubChem BioAssay.
An excerpt weighted towards active compounds, which were near 0.9% of everything screened.
MazEF act = activators of E. coli MazEF toxin-antitoxin RNase; P0AE70; hit rate 0.32% among 350,000; activation, % at 20 µM; FAM/BHQ RNA-DNA oligo cleavage fluorescence, 5 h; AID 504720; in the data active = activation above about 50%
Target sequence (P0AE70 whole entry, looked up): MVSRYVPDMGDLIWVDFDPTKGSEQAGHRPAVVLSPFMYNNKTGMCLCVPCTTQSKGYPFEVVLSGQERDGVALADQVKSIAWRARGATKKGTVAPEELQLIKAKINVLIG
Yp Topo-I inh = blocks Yersinia pestis topoisomerase I activity. hit rate 0.064% among 360,000. activity, % at 10 µM. Y. pestis Topo-I cleavage product accumulation, plate reader. AID 504884; in the data active = activity above about 50%, passing the limit was not always enough
SARS 3CLpro inh = SARS-CoV 3CLpro protease inhibition; P0C6X7; recombinant SARS-CoV 3CLpro, quenched FRET peptide cleavage; inhibition, % at 6 µM; hit rate 0.14% among 290,000; AID 1706; in the data active = inhibition above about 12%
PriA SSB inh = blocks PriA binding to SSB C-terminal tail; AlphaScreen SSBct-PriA binding, biotinylated peptide; inhibition, % at 33 µM; hit rate 0.6% among 430,000; AID 1272365; in the data active = inhibition mostly above about 37%, no sharp cut-off; inactive = mostly below about 20%;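 note: plate controls were negative control peptide for no effect and reference peptide for full effect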
* = called active by the depositor; i = inactive; / = no result given; + = active, no number; ! = a repeat was not active.

SMILES	MazEF act	Yp Topo-I inh	SARS 3CLpro inh	PriA SSB inh
O=C(Cn1nc(C(=O)N2CCOCC2)cc1C1CC1)Nc1cccc(C(F)(F)F)c1	/	/	/	6
Oc1cccc2ccc(Nc3ccccn3)nc12	15	-11	1	103*
Cc1ccc(S(=O)(=O)c2cnc(SCC(=O)NCc3ccccc3)[nH]c2=O)cc1Cl	/	/	/	-3
O=C(Nc1nnc(Cc2cccs2)o1)c1ccc2ncsc2c1	/	/	/	71*
CCCN(CCC)CC(O)CN(c1ccccc1)S(=O)(=O)c1ccc(C)cc1 (configuration not stated)	8	12	0	-9
CC(C)S(=O)(=O)c1ccc(C(=O)Nc2nc(-c3ccccn3)cs2)cc1	/	/	/	106*
CC1CCc2sc(NC(=S)NC(=O)c3ccccc3)c(C#N)c2C1 (configuration not stated)	-6	-6	-2	9
c1ccc(Nc2nc(-c3ccccn3)cs2)nc1	/	/	/	150*
Cc1ccc2c(c1)=N/C(=N\c1[nH]c(O)c3ccccc13)N=2	58*	-6	/	/
O=C(Nc1nc2c(s1)CCCC2)C1CCN(c2ccc(-n3cccn3)nn2)CC1	/	/	/	48*
O=C(NC=NOCc1cccc(C(F)(F)F)c1)N1OC[C@@H]2COc3ccc4ccccc4c3[C@@H]21	/	/	/	45*
CCOc1ccc2nc(N(CCN(C)C)C(=O)c3cc4ccccc4cc3OC)sc2c1	-5	7	-3	44*!
CN(C)c1ccc2c(c1)OC(N)=C(C#N)C2c1cccc(F)c1 (configuration not stated)	52*	4	-3	37
CCC(C(=O)N1CCN(c2ccc(-c3ccccn3)nn2)CC1)c1ccccc1 (configuration not stated)	/	/	/	80*
COc1ccc(S(=O)(=O)NCCn2nc(-n3nc(C)cc3C)ccc2=O)cc1F	/	/	/	-7
c1ccc2c(Cn3ccnc3)c[nH]c2c1	-3	-6	3	-8
O=C(/C=C/c1ccc([N+](=O)[O-])cc1)NCc1cccnc1	0	-7	4	0
COC(=O)C1=C(C)N(Cc2ccccc2)C(=NCCc2c[nH]c3ccccc23)N[C@H]1c1ccccc1	-13	-19	/	47*
COc1cc([N+](=O)[O-])cc(C=NNC(=O)Cn2cncn2)c1O	/	/	/	23
CCOC(=O)N1CCC(c2cc(=O)n3[nH]c(C)c(-c4ccc(F)cc4)c3n2)CC1	-19	3	2	55*
CCc1ccc(C(=O)Nc2nc(-c3ccccn3)cs2)cc1	/	/	/	85*
Cc1ccc(SCC(=O)NCCC2=CCCCC2)cc1	-8	51*	1	-11
CCCN1CCCc2cc(CCNC(=O)C(=O)Nc3ccc(F)c(F)c3)ccc21	/	/	/	28
CC(=O)Nc1ccc(C(=O)Nc2nc(-c3ccccn3)cs2)cc1	7	3	-5	78*
COc1cc(OC)cc(C(=O)Nc2nnc(SCc3ccc(C(F)(F)F)cc3)s2)c1	/	/	/	2
SMILES	MazEF act	Yp Topo-I inh	SARS 3CLpro inh	PriA SSB inh
Oc1ccccc1N=N/C(=N/Nc1ccccc1O)c1ccccc1	6	-3	/	i
CCn1ccnc1CNCc1cn(-c2cc(C)ccc2C)nc1-c1ccccc1	4	5	-2	87*
Cc1cc(C)cc(NC2=C(N)C(=O)c3ccccc3C2=O)c1	0	-13	-2	54*
C(=N\Nc1nc(-c2ccccn2)nc2ccccc12)/c1ccccc1	/	/	-1	/
N#CC(=C1N=c2ccccc2=N1)c1c(O)[nH]c2ccccc12	/	/	-1	/
Cc1ccc2c(N)c(C)ccc2c1	2	1	-7	15
O=C(COC(=O)CCC1CCCC1)Nc1ccccc1Sc1ccccc1	-15	64*	0	-60
COc1ccc(OC)c(Nc2nc(CC(=O)NCc3cccs3)cs2)c1	/	/	/	11
O=C(Nc1ccccc1)c1ccc(NCCN2C(=O)CCC2=O)c([N+](=O)[O-])c1	51*	-1	0	-10
Cc1ccc2c(Cl)c(C(=O)N/N=C/c3cccn3C)sc2c1	71*	0	-3	/
Cc1ccc(-c2cc(C#N)c(=O)n(Cc3c(Cl)cccc3Cl)c2)cc1	58*	8	-3	-23
N=c1c[n+](C2CCCCC2)[n-]o1	8	9	4	-11
N#Cc1c(-c2ccccc2)cc(-c2ccc(O)cc2)nc1N	6	4	6	-24
COc1ccc(F)cc1S(=O)(=O)NCc1sc(-c2cccs2)nc1C	/	/	/	-15
O=C(Cc1csc(Nc2cccc(Cl)c2)n1)Nc1ccc2c(c1)OCCO2	/	/	/	20*
O=C(Cc1ccc(F)cc1)NCC1CCN(c2ccncc2)CC1	/	/	/	-13
Oc1c(Cl)cc(Cl)cc1C=Nc1nccs1	/	/	/	56*
C/C(CC(=O)NCc1ccco1)=N\NC(=O)Cc1ccc(-c2ccccc2)cc1	79*	1	0	/
COc1ccc(Cn2c3ccc(OC)cc3c3nc4ccccc4nc32)cc1	65*	7	9	-9
O=C(c1ccccc1I)N1CCN(c2ccc(N3CCOCC3)nn2)CC1	/	/	/	3
O=[N+]([O-])c1ccc(C=Nn2c(CO)nc3ccccc32)s1	/	/	/	7
O=C(Nc1ccc(SCc2cccc(C(F)(F)F)c2)nn1)c1ccco1	/	/	/	-7
Cc1ccc2nc(NNC(=O)c3ccc(S(=O)(=O)N4CCc5ccccc5C4)cc3)sc2c1	-4	12	8	95*
O=C1Nc2ccc(Br)cc2C12NNc1ccccc1O2 (configuration not stated)	84*	-58	8	9
O=S(=O)(c1cccc(-c2csc(-c3ccccc3)n2)c1)N1CCOCC1	-17	-4	0	-18
SMILES	MazEF act	Yp Topo-I inh	SARS 3CLpro inh	PriA SSB inh
O=C(NCCS(=O)(=O)N1CCN(c2ncccn2)CC1)c1cc(Cl)ccc1Cl	/	/	/	-9
COc1ccc(N/C=C\C(=O)c2ccc(Br)cc2)cc1OC	9	11	-1	1
CCN(CC)c1ccc2cc(C(C)=O)c(=O)oc2c1	-186	1	-4	-30
Cc1ccc(S(C)=NS(=O)(=O)c2ccc(C)cc2)cc1 (configuration not stated)	/	/	/	9
O=C(O)CN1CCN(c2cccc(Cl)c2)C1=O	/	/	/	-6
Cc1ccc(NC(=O)c2cccc(C(F)(F)F)c2)c(C(=O)c2ccccc2)c1	/	/	/	-5
N#Cc1nc(COc2ccc(-c3ccccc3)cc2)oc1N1CCCC1	/	/	/	54*
CC(=O)NC1C(OC(=O)CCn2c(=O)sc3ccccc32)OC(COC(C)=O)C(OC(C)=O)C1OC(C)=O (configuration not stated)	/	/	/	-13
COc1cccc(-n2c(Cc3cc(=O)[nH]c(=O)[nH]3)n[nH]c2=S)c1	/	/	/	-15
C/C(=C\C(=S)Nc1ccccc1)Nc1ccc2ccccc2c1	10	-31	1	67*
COc1ccc(-c2ccc(SCC(=O)NCc3ccc4c(c3)OCO4)nn2)cc1OC	-13	1	1	-9
O=C(CN1C(=O)C2CCCCC2C1=O)Nc1nc(-c2ccccn2)cs1 (configuration not stated)	2	-6	-5	81*
O=C(Nc1nc(-c2ccccn2)cs1)c1ccc(Oc2ccc(C(=O)Nc3nc(-c4ccccn4)cs3)cc2)cc1	/	/	/	25
O=C(Nc1cccs1)N(Cc1ccco1)C1CCOCC1	/	/	/	11
CCOC(=O)C=c1sc(=Cc2ccc3cc(OC)ccc3c2)c(=O)n1CC(=O)NCc1ccc2c(c1)OCO2	/	/	/	-12
CCOCC(=O)NCCn1ccn2nccc12	/	/	/	-22
